According to a collection of fitness landscapes (doi:10.1016/j.celrep.2020.107928):
The full ranking holds about 81,000 sequences; the median of “one-hybrid fitness for binding parS DNA” is about -0.17, and the highest 2% start at about 0.51. Shown is part of a subset that was picked to be rich in the highest values.

B1: Caulobacter ParB omega fusion; a variant is named by its letters at X, in order, B8GW30 (parent)
chain: MESVVVGEPGMSEGRRGLGRGLSALLGEVDAAPAQAPGEQLGGSREAPIEILQRNPDQPRRTFREEDLEDLSNSIREKGVLQPILVRPSPDTAGEYQIVAGERAWRAAQRAGLKTVPIMVRELDDLAVLEIGIIENVQRADLNVLEEALSYKVLMEKFERTQENIAQTIGKSXSHVANXMRLLXLPDEVQSYLVSGELTAXHARAIAAAADPVALAKQIIEGGLSVRETEALARKAPNLSAGKSKGGRPPRVKDTDTQALESDLSSVLGLDVSIDHRGSTGTLTITYATLEQLDDLCNRLTRGI

Variants of: B1
Test: one-hybrid fitness for binding parS DNA (scaled: cognate 1, non-cognate 0); higher = stronger binding
Conditions: with parS DNA site
How it was run: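 Selection: bacterial one-hybrid in E. coli USO, HIS3 reporter with the site 19 bp from the promoter, 48 hours at 37°C on M9-minus-histidine plus 0.1 mM IPTG and 5 mM 3-AT. Libraries were Caulobacter ParB with four randomised specificity codons, sequenced on Illumina before and after selection. Fitness is the rescaled log change in variant-to-wild-type read ratio, anchored to the cognate and non-cognate sites.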

Point of comparison: RMYN, “one-hybrid fitness for binding parS DNA” value 0.47. Against it:
- TDRN — lower, ≤ 0.2
- IALI — lower, ≤ 0.2
- HAQR — lower, ≤ 0.2
- LQQY — lower, ≤ 0.2
- RMYH — lower, 0.234
- RMYS — higher, 1.01
- RMNH — lower, 0.287
- RMNS — higher, 0.911
- RMNP — lower, ≤ 0.2
- AHEC — lower, ≤ 0.2
- EPSR — lower, ≤ 0.2
- TPDV — lower, ≤ 0.2
- PQMC — lower, ≤ 0.2
- RNTH — lower, ≤ 0.2
- RNTR — lower, ≤ 0.2
- RNTK — lower, ≤ 0.2
- RNTT — higher, 0.746
- RNTC — higher, 0.865
- RNTD — lower, ≤ 0.2
- RNTN — lower, 0.357
- RNTY — lower, 0.368
- RNTS — higher, 0.964
- RNTP — lower, ≤ 0.2
- RNTM — lower, 0.233
- RNTG — higher, 0.908
- NCAN — lower, ≤ 0.2
- MWTR — lower, ≤ 0.2
- DRQW — lower, ≤ 0.2
- ADQL — lower, ≤ 0.2
- NGAG — lower, ≤ 0.2
- HAPM — lower, ≤ 0.2
- HNLP — lower, ≤ 0.2
- SYAS — lower, ≤ 0.2
- NFNG — lower, ≤ 0.2
- AFDG — lower, ≤ 0.2
- DFNG — lower, ≤ 0.2
- RFDD — lower, ≤ 0.2
- RFDG — higher, 0.814
- RFNG — higher, 1
- LMSV — lower, ≤ 0.2
- AAST — lower, ≤ 0.2
- SSPQ — lower, ≤ 0.2
- THVR — lower, ≤ 0.2
- DHYT — lower, ≤ 0.2
- GFSS — lower, ≤ 0.2
- RYVT — higher, 0.716
- RYKH — lower, ≤ 0.2
- RYKN — lower, 0.394
- RYKT — higher, 0.708
- RYVK — lower, ≤ 0.2
- RYVR — lower, ≤ 0.2
- HYNK — lower, ≤ 0.2
- QWNN — lower, ≤ 0.2
- PIAM — lower, ≤ 0.2
- LLNT — lower, ≤ 0.2
- MIIT — lower, ≤ 0.2
- IARP — lower, ≤ 0.2
- RGVW — lower, ≤ 0.2
- RRVM — lower, ≤ 0.2
- RRKN — higher, 0.84
- RRKP — lower, 0.338
- RRKD — lower, ≤ 0.2
- RCKM — lower, 0.402
- RCNM — lower, 0.349
- RRVN — lower, 0.268
- RRKS — higher, 0.684
- RCKN — lower, 0.463
- RRDM — lower, ≤ 0.2
- RRNM — higher, 0.656
- RRKM — higher, 0.802
- IVNW — lower, ≤ 0.2
- TART — lower, ≤ 0.2
- ACQS — lower, ≤ 0.2
- MKRG — lower, ≤ 0.2
- RRRM — higher, 0.762
- RRVD — lower, ≤ 0.2
- RRVS — higher, 0.708
- RRYM — lower, 0.206
- RRVH — lower, ≤ 0.2
- RRKH — higher, 0.623
- RRVP — lower, ≤ 0.2
- RCKH — lower, ≤ 0.2
- RCRM — lower, 0.365
- GKVS — lower, ≤ 0.2
- NRQG — lower, ≤ 0.2
- ATIC — lower, ≤ 0.2
- YVNR — lower, ≤ 0.2
- QQAI — lower, ≤ 0.2
- RVPA — lower, 0.324
- PVHA — lower, ≤ 0.2
- RVIA — higher, 0.522
- DVWA — lower, ≤ 0.2
- RVWA — higher, 0.616
- NVWA — lower, ≤ 0.2
- RVSA — higher, 0.581
- PVSA — lower, ≤ 0.2
- RVHA — higher, 0.552
- SVIA — lower, ≤ 0.2
